Assay results from the supplement of paper PMC11732987, “Enantioselective OTUD7B fragment discovery through chemoproteomics screening and high-throughput optimisation” (Communications Chemistry, 2025).

Legend:
Experiment in all cases: log2 ratio of Biotin-Ahx-Ub-VS probe labelling (fragment/DMSO); higher = less target engagement (more negative = stronger competition), active = hit call of the paper (q ≤ 0.05, log2 ratio ≤ -1)
Details in all cases: compound concentration: 200 uM; treatment time: 3 h
OTUD6B = target: T1, OTUD6B (UniProt Q8N6M0)
T1 sequence (whole entry): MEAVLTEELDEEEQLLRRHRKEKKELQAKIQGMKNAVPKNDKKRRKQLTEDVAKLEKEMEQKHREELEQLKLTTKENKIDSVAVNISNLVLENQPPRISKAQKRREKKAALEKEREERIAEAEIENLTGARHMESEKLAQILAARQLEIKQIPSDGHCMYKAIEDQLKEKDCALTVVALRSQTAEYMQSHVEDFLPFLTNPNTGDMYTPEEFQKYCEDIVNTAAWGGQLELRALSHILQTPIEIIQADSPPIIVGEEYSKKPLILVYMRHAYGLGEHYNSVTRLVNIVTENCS
Summary of the method: (§1)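 Labelled DUBs were enriched with NeutrAvidin, digested with LysC and trypsin, and run by diaPASEF LC-MS/MS. The labelling used Biotin-Ahx-Ub-VS at 0.5 µM final for 1 h on HEK293T lysate (495 µg per sample) previously treated in triplicate with fragment at 200 µM or vehicle for 3 h. Values are average log2 fragment/vehicle ratios by unpaired t-test on global-median-normalised Spectronaut quantities of proteins with ≥2 unique peptides.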

OTUD7B = target: T2, OTUD7B (UniProt Q6GQQ9)
T2 sequence (whole entry): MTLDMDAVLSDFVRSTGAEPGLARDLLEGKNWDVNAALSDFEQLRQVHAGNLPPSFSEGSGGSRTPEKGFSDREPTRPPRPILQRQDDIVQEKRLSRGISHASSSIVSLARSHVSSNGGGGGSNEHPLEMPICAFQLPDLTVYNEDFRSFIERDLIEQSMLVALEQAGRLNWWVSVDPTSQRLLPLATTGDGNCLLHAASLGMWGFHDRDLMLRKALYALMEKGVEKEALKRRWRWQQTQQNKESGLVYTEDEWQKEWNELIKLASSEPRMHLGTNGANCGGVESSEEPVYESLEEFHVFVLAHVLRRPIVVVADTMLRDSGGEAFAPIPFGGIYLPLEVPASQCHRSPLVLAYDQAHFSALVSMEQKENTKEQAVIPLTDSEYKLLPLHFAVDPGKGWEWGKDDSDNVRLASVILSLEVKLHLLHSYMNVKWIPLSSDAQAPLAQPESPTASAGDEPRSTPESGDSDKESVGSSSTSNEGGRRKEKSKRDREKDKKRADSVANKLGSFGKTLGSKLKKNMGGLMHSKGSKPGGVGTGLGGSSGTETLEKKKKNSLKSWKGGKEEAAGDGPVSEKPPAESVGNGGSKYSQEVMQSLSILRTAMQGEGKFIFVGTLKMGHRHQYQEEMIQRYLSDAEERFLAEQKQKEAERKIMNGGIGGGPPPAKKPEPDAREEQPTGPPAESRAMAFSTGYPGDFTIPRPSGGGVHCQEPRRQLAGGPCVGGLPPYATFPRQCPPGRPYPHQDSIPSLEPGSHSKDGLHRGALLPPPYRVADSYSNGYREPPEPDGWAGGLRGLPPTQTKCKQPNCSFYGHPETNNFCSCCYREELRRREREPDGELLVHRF
Summary of the method: as §1

PRPF8 = PRPF8 (UniProt Q6P2Q9)
Summary of the method: as §1

PSMD7 = target: T3, PSMD7 (UniProt P51665)
T3 sequence (whole entry): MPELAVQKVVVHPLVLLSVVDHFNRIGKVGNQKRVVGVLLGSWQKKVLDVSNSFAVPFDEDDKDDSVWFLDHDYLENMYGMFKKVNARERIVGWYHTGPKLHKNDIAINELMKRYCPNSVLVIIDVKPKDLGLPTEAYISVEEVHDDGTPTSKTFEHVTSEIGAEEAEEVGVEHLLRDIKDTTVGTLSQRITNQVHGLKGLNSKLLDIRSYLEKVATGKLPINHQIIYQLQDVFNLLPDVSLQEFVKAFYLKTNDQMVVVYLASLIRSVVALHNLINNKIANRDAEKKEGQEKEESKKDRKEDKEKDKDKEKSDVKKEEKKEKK
Summary of the method: as §1

UCHL1 = UCHL1 (UniProt P09936)
Sequence of UCHL1 (P09936 whole entry, looked up): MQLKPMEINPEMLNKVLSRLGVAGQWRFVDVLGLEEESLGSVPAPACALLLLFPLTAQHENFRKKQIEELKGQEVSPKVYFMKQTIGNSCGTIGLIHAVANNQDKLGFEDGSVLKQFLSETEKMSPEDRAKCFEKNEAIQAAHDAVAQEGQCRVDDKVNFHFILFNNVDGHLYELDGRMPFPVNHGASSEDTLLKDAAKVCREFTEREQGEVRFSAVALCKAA
Summary of the method: as §1

UCHL3 = target: T4, UCHL3 (UniProt P15374)
T4 sequence (whole entry): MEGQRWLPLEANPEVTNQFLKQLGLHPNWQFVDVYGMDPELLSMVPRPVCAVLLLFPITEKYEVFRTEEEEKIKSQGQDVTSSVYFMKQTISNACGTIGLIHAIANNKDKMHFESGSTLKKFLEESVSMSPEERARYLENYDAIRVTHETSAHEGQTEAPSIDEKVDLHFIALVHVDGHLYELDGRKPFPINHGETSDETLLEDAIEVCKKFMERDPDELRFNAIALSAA
Summary of the method: as §1

UCHL5 = target: T5, UCHL5 (UniProt Q9Y5K5)
T5 sequence (whole entry): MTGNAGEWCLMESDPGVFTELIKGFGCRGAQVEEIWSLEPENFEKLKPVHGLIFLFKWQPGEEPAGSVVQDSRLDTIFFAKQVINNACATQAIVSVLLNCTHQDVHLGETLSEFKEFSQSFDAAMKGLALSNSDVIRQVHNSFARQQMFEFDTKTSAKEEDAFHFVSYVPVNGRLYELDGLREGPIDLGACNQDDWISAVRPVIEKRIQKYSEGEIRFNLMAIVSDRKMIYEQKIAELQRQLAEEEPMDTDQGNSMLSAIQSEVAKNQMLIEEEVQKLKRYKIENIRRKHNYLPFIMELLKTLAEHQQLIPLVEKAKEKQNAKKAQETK
Summary of the method: as §1

USP10 = USP10 (UniProt Q14694)
Sequence of USP10 (Q14694 whole entry): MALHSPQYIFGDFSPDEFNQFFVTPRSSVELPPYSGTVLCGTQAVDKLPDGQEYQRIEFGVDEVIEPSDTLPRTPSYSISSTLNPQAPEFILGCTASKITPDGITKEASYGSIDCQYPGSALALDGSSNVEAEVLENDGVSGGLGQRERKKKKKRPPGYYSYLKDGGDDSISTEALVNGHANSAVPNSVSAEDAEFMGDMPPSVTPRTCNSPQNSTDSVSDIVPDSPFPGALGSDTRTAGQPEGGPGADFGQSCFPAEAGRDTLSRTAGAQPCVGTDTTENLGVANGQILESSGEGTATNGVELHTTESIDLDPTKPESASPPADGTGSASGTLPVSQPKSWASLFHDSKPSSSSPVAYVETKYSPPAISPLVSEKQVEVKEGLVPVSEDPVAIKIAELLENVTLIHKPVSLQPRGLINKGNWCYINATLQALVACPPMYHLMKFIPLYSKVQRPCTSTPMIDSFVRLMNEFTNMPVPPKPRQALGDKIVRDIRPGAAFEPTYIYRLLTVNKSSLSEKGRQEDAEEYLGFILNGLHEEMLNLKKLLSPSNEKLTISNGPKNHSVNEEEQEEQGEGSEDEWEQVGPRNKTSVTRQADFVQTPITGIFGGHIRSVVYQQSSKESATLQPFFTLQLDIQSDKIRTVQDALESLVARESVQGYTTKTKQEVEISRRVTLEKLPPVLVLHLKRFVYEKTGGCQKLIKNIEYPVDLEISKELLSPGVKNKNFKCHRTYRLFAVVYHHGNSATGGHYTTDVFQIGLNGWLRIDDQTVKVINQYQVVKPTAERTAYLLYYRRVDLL
Summary of the method: as §1

USP15 = target: T6, USP15 (UniProt Q9Y4E8)
T6 sequence (whole entry): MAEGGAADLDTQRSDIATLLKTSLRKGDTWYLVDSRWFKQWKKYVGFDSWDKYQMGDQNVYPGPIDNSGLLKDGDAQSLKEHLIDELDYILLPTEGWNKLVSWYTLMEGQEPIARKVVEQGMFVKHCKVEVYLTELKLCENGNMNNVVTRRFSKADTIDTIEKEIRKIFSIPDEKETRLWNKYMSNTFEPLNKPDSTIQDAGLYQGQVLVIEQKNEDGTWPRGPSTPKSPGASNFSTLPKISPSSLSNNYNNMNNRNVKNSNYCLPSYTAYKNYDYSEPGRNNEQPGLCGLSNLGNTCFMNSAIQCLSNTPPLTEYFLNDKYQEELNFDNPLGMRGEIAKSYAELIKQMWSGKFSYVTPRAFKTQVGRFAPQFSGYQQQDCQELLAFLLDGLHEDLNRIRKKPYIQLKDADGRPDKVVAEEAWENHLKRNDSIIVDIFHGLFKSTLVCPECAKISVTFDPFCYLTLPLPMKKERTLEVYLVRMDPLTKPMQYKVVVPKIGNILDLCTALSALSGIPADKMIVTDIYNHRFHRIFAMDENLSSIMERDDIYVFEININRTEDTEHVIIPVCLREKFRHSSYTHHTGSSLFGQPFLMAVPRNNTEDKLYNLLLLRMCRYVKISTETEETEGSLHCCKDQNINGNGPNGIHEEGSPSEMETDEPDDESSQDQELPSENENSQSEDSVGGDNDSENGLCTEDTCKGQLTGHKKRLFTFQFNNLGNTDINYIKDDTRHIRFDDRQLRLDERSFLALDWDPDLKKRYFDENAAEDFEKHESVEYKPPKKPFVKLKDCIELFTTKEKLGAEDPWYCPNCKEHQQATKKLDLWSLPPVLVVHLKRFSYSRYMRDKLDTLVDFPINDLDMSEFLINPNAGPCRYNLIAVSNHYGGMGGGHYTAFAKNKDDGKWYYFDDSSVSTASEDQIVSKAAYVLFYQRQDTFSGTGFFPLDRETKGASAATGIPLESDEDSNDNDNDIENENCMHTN
Summary of the method: as §1

Measured: log2 ratio of Biotin-Ahx-Ub-VS probe labelling

CN(C)C(=O)c1ccc(CNC(=O)CCl)cc1
active: UCHL1 -1.23
inactive: OTUD6B -0.0231 | OTUD7B -0.351 | PRPF8 -0.0967 | PSMD7 -0.0924 | UCHL3 0.248 | UCHL5 -0.118 | USP10 -0.0496 | USP15 0.0414
